Source: PubChem BioAssay AID493168 (National Center for Advancing Translational Sciences (NCATS), 2011)
Results filed as inconclusive are left out. Unmarked numbers belong to inactive results. The source made the active and inactive calls. The call rests on the fitted dose curve; in most records, active means well fitted inhibition curve with a large enough effect; inconclusive means small, poorly fitted or top-dose-only effect, or effect the other way; inactive means flat fitted curve, though single readings scatter.

molecular target: Ubiquitin carboxyl-terminal hydrolase 2 (Homo sapiens) (UniProt O75604); assay: Confirmation Assay for Inhibitors of Ubiquitin-specific Protease USP2a Using CHOP2 as the Reporter; conditions: USP2 core, Ub-CHOP2 coupled reporter fluorescence; series mostly up to 38.3 µM; activity change, negative = inhibition: at the top concentration; further: nearly all actives have a fitted effect of over 55% in size;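 on activity change, negative = inhibition: plate controls were DMSO wells for no effect and full inhibition by NEM control for full effect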
Method in brief: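 Ub-CHOP2 cleavage coupled to reporter activation was read by fluorescence after 60 min at RT, with 25 nM final Ub-CHOP2 and substrate. Enzyme (10 nM final USP2 core) first sat 30 min with compound; data were normalized to NEM and fitted to concentration-response curves.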
Potency means the concentration at half of the fitted maximal effect.

Chain of Ubiquitin carboxyl-terminal hydrolase 2 (Homo sapiens) (O75604 whole entry, looked up): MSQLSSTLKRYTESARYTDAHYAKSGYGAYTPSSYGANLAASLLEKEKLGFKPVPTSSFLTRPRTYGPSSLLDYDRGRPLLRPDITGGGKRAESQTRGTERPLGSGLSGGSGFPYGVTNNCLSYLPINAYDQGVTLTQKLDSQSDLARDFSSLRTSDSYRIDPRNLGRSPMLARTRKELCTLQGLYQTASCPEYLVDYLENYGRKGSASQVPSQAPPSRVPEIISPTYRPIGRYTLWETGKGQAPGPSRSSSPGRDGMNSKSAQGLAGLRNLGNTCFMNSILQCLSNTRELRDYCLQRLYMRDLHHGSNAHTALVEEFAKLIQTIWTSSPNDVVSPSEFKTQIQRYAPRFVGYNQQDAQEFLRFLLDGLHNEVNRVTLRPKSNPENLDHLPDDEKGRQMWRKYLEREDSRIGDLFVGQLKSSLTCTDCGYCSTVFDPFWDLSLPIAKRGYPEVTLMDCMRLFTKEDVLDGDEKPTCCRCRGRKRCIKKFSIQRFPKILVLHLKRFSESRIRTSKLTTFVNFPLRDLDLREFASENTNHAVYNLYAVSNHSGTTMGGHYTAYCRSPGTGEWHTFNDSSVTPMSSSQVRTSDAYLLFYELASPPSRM

Structure (SMILES) | activity change, negative = inhibition [%] | Potency
CCN1C(=O)CSc2ccc(C(=O)NC3CCCCC3)cc21 | 2.08 | –
CCOC(=O)c1c(C)[nH]c(C(=O)COC(=O)CSC)c1C | 2.27 | –
CCC(=O)c1ccc(OCC(=O)NC2CCN(Cc3ccccc3)CC2)cc1 | 1.54 | –
Cc1ccc(-c2c(C#N)c(N)nc3c2CCCCC3)o1 | 3.04 | –
O=C(O)CC(C(=O)O)N1C(=O)/C(=C/C=C/c2ccco2)SC1=S (stereo not given) | – | 4.14 µM (active)
